# Legend:
# [1] = biological target: Tumor necrosis factor receptor superfamily member 10B (Homo sapiens) (UniProt O14763); test: caspase-8 TRAIL sensitization, hit retest, confirmation, cell-based, NB7+caspase-8, with/without TRAIL, luminescence panel (AID 651596); details: NB7 neuroblastoma + caspase-8, TRAIL sensitization, luminescence viability, with TRAIL, mean of runs, at 10 µM, stronger effect = higher value
# [2] = as above; details: NB7 neuroblastoma + caspase-8, without TRAIL, luminescence viability, without TRAIL, mean of runs, at 10 µM
# [3] = biological target: Tumor necrosis factor receptor superfamily member 10B (Homo sapiens) (UniProt O14763); test: TRAIL sensitizers in caspase-8 expressing neuroblastoma cells, dose response, NB7 cells plus caspase-8, luminescence, panel (AID 652002); details: NB7 neuroblastoma +caspase-8, TRAIL sensitization, luminescence viability, NB7+Caspase-8, with TRAIL, run 1; at 12.5 µM (top of the series)
# [4] = biological target: Tumor necrosis factor receptor superfamily member 10B (Homo sapiens) (UniProt O14763); test: as above; details: NB7 neuroblastoma +caspase-8, TRAIL sensitization, luminescence viability, NB7+Caspase-8, with TRAIL, run 2; at 12.5 µM (top of the series)
# [5] = as above; details: NB7 neuroblastoma +caspase-8, no TRAIL, compound-alone cytotoxicity counter-screen, luminescence viability, NB7+Caspase-8, run 1; at 12.5 µM (top of the series) unless noted
# [6] = as above; details: NB7 neuroblastoma +caspase-8, no TRAIL, compound-alone cytotoxicity counter-screen, luminescence viability, NB7+Caspase-8, run 2; at 12.5 µM (top of the series) unless noted
# Sequence of Tumor necrosis factor receptor superfamily member 10B (Homo sapiens) (O14763 whole entry, looked up): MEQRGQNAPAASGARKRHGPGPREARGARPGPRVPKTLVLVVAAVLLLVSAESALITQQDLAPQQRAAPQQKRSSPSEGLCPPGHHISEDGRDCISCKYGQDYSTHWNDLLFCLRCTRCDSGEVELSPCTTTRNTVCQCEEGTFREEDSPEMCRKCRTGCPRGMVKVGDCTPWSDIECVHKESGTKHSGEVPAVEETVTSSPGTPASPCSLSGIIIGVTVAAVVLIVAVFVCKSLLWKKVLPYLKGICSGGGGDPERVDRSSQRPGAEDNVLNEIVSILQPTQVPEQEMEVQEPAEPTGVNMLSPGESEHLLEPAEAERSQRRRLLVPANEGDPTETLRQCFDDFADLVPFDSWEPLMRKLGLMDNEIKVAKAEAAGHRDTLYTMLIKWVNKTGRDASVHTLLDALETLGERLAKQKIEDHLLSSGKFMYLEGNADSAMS
SMILES,activity [1],activity [2],"activity, % sensitization [3]","activity, % sensitization [4]","activity, % sensitization [5]","activity, % sensitization [6]"
Cc1ccc(-n2nnc(-c3cccnc3Cl)n2)cc1,56.4%,47.5%,33.6%,-11.1%,12%,-10.2%
COCCNc1c(-c2cc3ccc(C)c(C)c3[nH]c2=O)nc2ccccn12,64.9%,47.6%,60.1%,54.8%,-1.27%,53.5%
Cc1ccc2c(c1)C(=NC1CCCCC1)c1cc3ccccc3nc1-2,62.8%,51.2%,-15%,-9.21%,10.4%,-8.89%
CCOc1ccc2nc(NC(=O)c3cccc(-c4cc5ccccc5oc4=O)c3)sc2c1,56.2%,31.1%,-26.2%,-15.7%,-20.2%,-25.4%
Cc1onc(-c2c(Cl)cccc2Cl)c1C(=O)ONC(=O)c1ccccc1,72.9%,30.8%,1.55%,-5.77%,-2.95%,-9.25%
COCCCn1c(C(=O)Nc2ccc3c(c2)OCO3)cc2c(=O)n3cccc(C)c3nc21,70.2%,28.2%,-7.02%,-8.71%,-1.61%,-25.9%
Cc1nc2cc(NC(=O)c3ccco3)ccc2n1C,47.6%,48%,30.3%,32.8%,-8.74%,21.3%
CCCCCCCn1c2c(c(=N)c3ccccc31)CCC2,64.8%,51.8%,30.9%,38.9%,0.756%,28%
O=C(N/N=C/c1cccnc1)c1ccc2c(c1)OCO2,51.9%,42.5%,32.8%,32.4%,32.2%,46.2%
O=C(Nc1ccc2c(c1)OCCO2)NC1CCCCC1,49.5%,35.8%,31.2%,41.7%,32.9%,21%
Nc1ccccc1C(=O)NN=Cc1cccc([N+](=O)[O-])c1,66.6%,42.9%,44.8%,53.8%,-5.65%,35.3%
C=Cc1ccc(Cn2c(C)c(C(=O)NCc3cccc(C(F)(F)F)c3)sc2=O)cc1,60.2%,20.5%,-5.7%,-12.9%,5.05%,6.45%
CC(C)C(=O)Nc1ccc(NC(=O)c2ccccn2)cn1,53.6%,53%,34.7%,36.7%,8.97%,37.8%
Cc1nc2cc(NC(=O)Nc3cccc([N+](=O)[O-])c3)ccc2n1C,64.2%,54.4%,44.4%,49.5%,0.985%,3.35%
O/C(=C\c1ccc2ccccc2n1)c1ccc(O)cc1O,62.3%,42.8%,31.9%,48.7%,1.18%,20.3%
Cc1ccc(NC(=O)c2ccccc2O)cc1,61%,48.8%,28%,37.1%,29%,31.3%

SMILES,activity [1],activity [2],"activity, % sensitization [3]","activity, % sensitization [4]","activity, % sensitization [5]","activity, % sensitization [6]"
CCOc1ccc(-c2nnc(-c3ccccc3)o2)cc1,56%,47.3%,39.4%,39.8%,11.9%,-2.15%
CCN(CC)c1ccc(NC(=O)Nc2ccccc2)cc1,52%,47%,37.6%,44.7%,12%,31.2%
O=C1c2ccc3c4c(ccc(c24)C(=O)N1c1cccc(O)c1)C(=O)N(c1cccc(O)c1)C3=O,63.2%,53.8%,52.1%,35.7%,29.8%,21.3%
O=C(Nc1ccc(C(=O)O)cc1)/C(=C\C=C\c1ccccc1)NC(=O)c1ccccc1Cl,63.6%,53.1%,43.1%,38.4%,36.3%,45.9%
Cc1ccc2c(c1)-c1nc3ccccc3cc1C2=NC1CCCCC1,49.6%,41.6%,26.1%,46.1%,4.61%,-9.3%
COc1ccc(-c2cc(C(=O)OCC(=O)Nc3ccc4c(c3)OCO4)c3ccccc3n2)cc1,54.6%,48.5%,31.3%,43.9%,34.3%,46.2%
C/C(=N\NC(=O)c1n[nH]c2c1CCC2)c1ccco1,55.8%,51.4%,28.7%,33.5%,27.9%,24.1%
CN(C)S(=O)(=O)c1ccc(C(=O)Nc2nnc(SCC(=O)NCC3CCCO3)s2)cc1 (stereo unspecified),49.1%,38.5%,30%,32.3%,4.27%,28.4%
c1ccc(-c2cnc(-c3ccccn3)nn2)cc1,61.4%,53.5%,26.5%,46.5%,52.7%,36.1%
O=c1cc(-c2ccccc2)nc2cc(-c3ccc(F)cc3)[nH]n12,57.6%,47%,5.68%,-3.23%,-19%,-21.3%
Cc1ccc(NC(=O)c2cc3ccccc3o2)nc1,58.9%,49.5%,32.6%,41.2%,43%,41.7%
CC(C)Cc1nc2oc3c(Cl)ncnc3c2c2c1CCCC2,55.5%,49.8%,-5.07%,-15%,-9.85%,-8.86%
CCSc1ccc(-c2ccc(C)cc2)nn1,59.6%,51.1%,47.8%,52.9%,5.62%,35.8%
O=C1c2ccc(Cl)cc2S(=O)(=O)c2cccc(C(=O)N3CCC(Cc4ccccc4)CC3)c21,70.8%,26.7%,-6.25%,3.7%,-20.1%,-5.15%
Fc1ccc(-c2cnn3c(-c4ccncc4)ccnc23)cc1,49.5%,48.7%,-13.8%,-2.37%,13.2%,-12.3%
